# Laboratory results taken from the supplement of paper PMC12067093, “Discovery and optimisation of a covalent ligand for TRIM25 and its application to targeted protein ubiquitination” (Chemical Science, 2025).
# The full data set covers some 21,000 targets. This sample favours those with the largest changes.
# Compound: CC1Cc2ccccc2N1C(=O)C1CCCN(C1)C(=O)CCl (mixture of isomers) [TRIM25 ligand 11 (diastereomer mixture)]
# Assay: probe-labelled cysteine peptide fold change vs DMSO (competition) (log2 fold change); higher = less target engagement (more negative = stronger competition)
# Conditions: THP-1, incubation time: 4 h
# 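Note: competitive chemoproteomic profiling in live THP-1 cells with an iodoacetamide desthiobiotin (IA-DTB) probe, comparing probe-labelled peptide intensities in compound-treated cells against DMSO-treated controls.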
# UniProt A9YTQ3, sequence (A9YTQ3 whole entry, looked up): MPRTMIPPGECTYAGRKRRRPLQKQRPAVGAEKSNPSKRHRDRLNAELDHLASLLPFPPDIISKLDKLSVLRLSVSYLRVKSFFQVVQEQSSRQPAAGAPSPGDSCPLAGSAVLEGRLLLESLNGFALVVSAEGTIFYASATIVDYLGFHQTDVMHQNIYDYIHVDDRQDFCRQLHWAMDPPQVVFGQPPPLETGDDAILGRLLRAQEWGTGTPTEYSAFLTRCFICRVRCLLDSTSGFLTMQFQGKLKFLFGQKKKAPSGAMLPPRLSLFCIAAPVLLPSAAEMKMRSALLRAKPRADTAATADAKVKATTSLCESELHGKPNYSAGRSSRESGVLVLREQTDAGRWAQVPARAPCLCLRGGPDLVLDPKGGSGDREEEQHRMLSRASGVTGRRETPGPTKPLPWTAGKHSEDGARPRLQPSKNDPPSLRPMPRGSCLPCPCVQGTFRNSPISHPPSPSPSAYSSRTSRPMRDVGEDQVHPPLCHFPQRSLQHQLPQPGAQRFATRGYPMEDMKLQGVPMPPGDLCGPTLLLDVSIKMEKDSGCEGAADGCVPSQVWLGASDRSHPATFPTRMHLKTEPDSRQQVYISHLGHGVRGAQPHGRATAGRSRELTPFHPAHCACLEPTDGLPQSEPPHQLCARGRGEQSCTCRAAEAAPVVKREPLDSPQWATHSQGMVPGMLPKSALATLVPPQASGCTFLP
# UniProt P02749, sequence (P02749 whole entry, looked up): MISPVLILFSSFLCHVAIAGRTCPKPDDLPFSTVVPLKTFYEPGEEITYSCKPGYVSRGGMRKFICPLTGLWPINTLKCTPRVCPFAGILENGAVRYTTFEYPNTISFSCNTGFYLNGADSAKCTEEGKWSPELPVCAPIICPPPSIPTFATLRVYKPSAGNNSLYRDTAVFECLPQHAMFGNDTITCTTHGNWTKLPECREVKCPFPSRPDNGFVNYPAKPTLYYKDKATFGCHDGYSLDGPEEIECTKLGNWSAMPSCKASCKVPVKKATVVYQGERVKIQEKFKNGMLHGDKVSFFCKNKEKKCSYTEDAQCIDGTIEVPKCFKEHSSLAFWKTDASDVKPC
# UniProt P32121, sequence (P32121 whole entry, looked up): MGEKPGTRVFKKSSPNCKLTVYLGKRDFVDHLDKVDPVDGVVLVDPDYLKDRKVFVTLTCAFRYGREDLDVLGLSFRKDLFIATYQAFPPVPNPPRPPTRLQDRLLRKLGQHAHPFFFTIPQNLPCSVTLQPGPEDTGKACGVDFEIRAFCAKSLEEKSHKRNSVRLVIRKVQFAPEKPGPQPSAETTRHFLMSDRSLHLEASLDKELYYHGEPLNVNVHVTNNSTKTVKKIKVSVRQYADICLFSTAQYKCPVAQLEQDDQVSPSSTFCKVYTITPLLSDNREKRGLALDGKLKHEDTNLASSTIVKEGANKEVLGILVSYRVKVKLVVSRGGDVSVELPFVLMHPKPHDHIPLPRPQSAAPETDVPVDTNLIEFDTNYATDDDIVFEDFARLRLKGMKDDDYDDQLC
# UniProt O95782, sequence (O95782 whole entry, looked up): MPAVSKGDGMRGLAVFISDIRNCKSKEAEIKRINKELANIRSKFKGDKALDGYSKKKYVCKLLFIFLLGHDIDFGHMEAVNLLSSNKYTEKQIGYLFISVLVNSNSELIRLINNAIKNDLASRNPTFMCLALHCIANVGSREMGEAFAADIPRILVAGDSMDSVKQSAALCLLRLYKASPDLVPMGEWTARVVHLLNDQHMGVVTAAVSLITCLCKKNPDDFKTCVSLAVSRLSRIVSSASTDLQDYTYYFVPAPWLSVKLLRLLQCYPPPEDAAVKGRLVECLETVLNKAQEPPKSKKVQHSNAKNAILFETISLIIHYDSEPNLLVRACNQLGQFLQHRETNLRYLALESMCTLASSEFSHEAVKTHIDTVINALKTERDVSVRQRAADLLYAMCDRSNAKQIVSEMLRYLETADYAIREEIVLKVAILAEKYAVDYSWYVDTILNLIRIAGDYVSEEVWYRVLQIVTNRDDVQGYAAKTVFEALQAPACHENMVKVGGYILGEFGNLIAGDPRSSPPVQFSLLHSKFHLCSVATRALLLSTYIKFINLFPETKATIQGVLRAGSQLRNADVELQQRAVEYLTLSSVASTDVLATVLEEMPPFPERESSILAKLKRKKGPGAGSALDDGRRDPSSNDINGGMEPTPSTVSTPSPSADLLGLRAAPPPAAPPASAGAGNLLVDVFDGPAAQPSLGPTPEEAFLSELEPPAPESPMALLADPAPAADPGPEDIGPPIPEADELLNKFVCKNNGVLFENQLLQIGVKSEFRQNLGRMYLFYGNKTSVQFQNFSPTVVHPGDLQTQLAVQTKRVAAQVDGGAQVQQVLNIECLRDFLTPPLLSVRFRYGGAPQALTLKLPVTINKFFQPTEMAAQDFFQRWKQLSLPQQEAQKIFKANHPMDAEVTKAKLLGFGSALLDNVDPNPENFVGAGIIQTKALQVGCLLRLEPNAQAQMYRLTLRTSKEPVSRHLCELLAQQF
# UniProt P54687, sequence (P54687 whole entry, looked up): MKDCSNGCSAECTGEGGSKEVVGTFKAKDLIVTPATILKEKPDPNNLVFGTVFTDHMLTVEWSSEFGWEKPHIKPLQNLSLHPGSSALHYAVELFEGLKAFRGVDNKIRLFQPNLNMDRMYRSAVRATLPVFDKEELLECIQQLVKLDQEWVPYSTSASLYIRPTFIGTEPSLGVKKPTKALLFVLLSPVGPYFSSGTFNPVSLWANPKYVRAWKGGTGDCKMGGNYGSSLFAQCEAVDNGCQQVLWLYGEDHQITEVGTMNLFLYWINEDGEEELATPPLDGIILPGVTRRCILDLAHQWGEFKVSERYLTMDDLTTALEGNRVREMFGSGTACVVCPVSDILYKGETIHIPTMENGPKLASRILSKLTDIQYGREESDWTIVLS
# UniProt P50995, sequence (P50995 whole entry, looked up): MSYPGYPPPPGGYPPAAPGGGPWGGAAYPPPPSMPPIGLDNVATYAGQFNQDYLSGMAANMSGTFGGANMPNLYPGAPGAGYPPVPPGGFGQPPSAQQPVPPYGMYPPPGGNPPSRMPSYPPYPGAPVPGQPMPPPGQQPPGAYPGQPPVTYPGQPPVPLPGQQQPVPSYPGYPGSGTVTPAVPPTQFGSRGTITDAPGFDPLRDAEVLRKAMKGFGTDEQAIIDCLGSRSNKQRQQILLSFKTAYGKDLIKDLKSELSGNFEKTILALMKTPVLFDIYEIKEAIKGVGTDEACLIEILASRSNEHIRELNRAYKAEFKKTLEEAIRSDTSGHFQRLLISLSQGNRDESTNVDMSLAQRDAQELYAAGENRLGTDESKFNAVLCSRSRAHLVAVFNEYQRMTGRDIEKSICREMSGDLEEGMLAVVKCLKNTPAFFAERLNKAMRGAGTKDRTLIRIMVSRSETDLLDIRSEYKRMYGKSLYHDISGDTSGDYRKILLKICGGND
# UniProt O00116, sequence (O00116 whole entry, looked up): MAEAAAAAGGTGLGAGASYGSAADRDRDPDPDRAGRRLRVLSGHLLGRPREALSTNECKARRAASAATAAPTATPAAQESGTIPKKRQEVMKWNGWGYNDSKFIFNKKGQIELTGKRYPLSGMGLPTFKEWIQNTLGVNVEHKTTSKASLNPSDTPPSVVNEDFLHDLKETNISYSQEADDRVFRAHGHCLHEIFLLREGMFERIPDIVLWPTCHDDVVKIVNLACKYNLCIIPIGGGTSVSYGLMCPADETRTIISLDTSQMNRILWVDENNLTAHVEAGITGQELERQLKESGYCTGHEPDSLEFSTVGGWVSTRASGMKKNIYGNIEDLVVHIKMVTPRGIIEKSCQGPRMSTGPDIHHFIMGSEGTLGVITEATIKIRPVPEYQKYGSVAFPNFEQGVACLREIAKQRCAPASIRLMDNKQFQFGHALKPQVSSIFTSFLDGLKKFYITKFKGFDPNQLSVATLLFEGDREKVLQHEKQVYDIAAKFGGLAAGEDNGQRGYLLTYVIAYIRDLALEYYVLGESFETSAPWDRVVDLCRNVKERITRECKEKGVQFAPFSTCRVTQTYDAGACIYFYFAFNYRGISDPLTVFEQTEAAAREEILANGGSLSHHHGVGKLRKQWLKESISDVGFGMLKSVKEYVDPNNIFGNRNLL
# UniProt Q99766, sequence (Q99766 whole entry, looked up): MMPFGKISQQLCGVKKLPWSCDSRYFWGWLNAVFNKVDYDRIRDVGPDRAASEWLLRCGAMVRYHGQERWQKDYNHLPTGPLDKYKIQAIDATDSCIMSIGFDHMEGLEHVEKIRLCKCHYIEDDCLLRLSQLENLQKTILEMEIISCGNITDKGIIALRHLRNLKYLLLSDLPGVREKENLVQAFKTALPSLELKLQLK
# UniProt Q9UBW5, sequence (Q9UBW5 whole entry, looked up): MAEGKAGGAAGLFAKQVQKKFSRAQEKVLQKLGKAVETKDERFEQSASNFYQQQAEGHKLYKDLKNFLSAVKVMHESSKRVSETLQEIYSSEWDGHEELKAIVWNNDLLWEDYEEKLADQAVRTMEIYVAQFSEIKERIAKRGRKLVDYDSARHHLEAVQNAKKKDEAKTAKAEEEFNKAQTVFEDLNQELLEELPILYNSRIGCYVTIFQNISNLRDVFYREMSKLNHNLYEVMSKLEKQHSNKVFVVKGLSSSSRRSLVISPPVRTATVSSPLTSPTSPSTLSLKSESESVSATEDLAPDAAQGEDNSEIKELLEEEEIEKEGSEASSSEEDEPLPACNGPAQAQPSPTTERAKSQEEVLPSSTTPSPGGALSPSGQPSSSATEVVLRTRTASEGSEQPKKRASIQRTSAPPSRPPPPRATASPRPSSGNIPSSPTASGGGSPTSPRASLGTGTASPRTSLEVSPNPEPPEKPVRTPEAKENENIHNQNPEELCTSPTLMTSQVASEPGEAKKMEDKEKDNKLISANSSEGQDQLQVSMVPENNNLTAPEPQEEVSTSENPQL
# UniProt Q9NYG5, sequence (Q9NYG5 whole entry, looked up): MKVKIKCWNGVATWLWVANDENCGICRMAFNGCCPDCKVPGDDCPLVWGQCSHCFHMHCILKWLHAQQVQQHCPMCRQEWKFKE
Target,probe-labelled cysteine peptide fold change (10 µM),probe-labelled cysteine peptide fold change (50 µM)
AKAP8_O43823_392+395_IQFACSVCK (UniProt O43823),-0.0142,0.0345
ATP5F1A_P25705_244_KLYCIYVAIGQK (UniProt P25705),-0.433,0.0534
ANAPC11_Q9NYG5_76_WLHAQQVQQHCPMCR (UniProt Q9NYG5),-0.122,0.153
ANKRD50_Q9ULJ7_113_QALAFHFCK (UniProt Q9ULJ7),0.472,0.778
ARRB2_P32121_270_CPVAQLEQDDQVSPSSTFCK (UniProt P32121),0.677,0.57
ARHGAP25_P42331_154_VAGTPCGVFGQR (UniProt P42331),0.0288,-0.103
BIN2_Q9UBW5_205_IGCYVTIFQNISNLR (UniProt Q9UBW5),0.21,0.194
AIP_O00170_78_LPVWETIVCTMR (UniProt O00170),-0.126,1.17
AKAP17A_Q02040_17_AAATIVHDTSEAVELCPAYGLYLK (UniProt Q02040),0.583,0.399
ARSA_P15289_493_GEDPALQICCHPGCTPR (UniProt P15289),0.139,0.309
APTX_Q7Z2E3_161_DAAQEAEAGTGLEPGSNSGQCSVPLK (UniProt Q7Z2E3),0.282,-0.342
APOH_P02749_124_CTEEGK (UniProt P02749),0.632,0.551
AGPS_O00116_226_IVNLACK (UniProt O00116),0.221,0.311
ARPC1B_O15143_26_TQIAICPNNHEVHIYEK (UniProt O15143),0.062,0.00851
ATIC_P31939_101_VVACNLYPFVK (UniProt P31939),-0.0132,0.0726
ARHGAP45_Q92619_528_SATISYYQMMHMQTAPLPVHFQMLCESSK (UniProt Q92619),-0.132,-0.236
ATP5S_Q99766_134_CHYIEDDCLLR (UniProt Q99766),-0.0886,0.0874

Target,probe-labelled cysteine peptide fold change (10 µM),probe-labelled cysteine peptide fold change (50 µM)
AMPD2_Q01433_107_SLPGPAPCLK (UniProt Q01433),-0.11,-0.295
ANTXR1_Q9H6X2_257_VLCSFK (UniProt Q9H6X2),0.067,0.257
ASAP1_Q9ULH1_652_QTALGNTVLHYCSMYSKPECLK (UniProt Q9ULH1),0.0362,0.157
AHRR_A9YTQ3_485_DVGEDQVHPPLCHFPQR (UniProt A9YTQ3),0.678,0.583
ASMTL_O95671_274_AEAGEAGQATAEAECHR (UniProt O95671),-0.103,-0.158
ATF6_P18850_321_ESACQSR<|>ATF6B_Q99941_340_ESACQSR (UniProt Q99941+P18850),0.753,1.73
AP2A1_O95782_492_TVFEALQAPACHENMVK (UniProt O95782),0.179,0.0904
ALG11_Q2TAA5_72_NQMVIAFFHPYCNAGGGGER (UniProt Q2TAA5),-0.0377,-0.618
ARID1A_O14497_2043_EEEQDQGVSCNK (UniProt O14497),0.662,0.268
ARFGEF2_Q9Y6D5_76_YFLPFELACQSK<|>ARFGEF1_Q9Y6D6_88_YFLPFELACQSK (UniProt Q9Y6D6+Q9Y6D5),-0.179,-0.147
ATP6V1A_P38606_138_WDFTPCK (UniProt P38606),-0.198,-0.819
ANKRD10_Q9NXR5_140_SGSLECISALVANGAHVDLR (UniProt Q9NXR5),-0.314,-0.119
ARPC1B_O15143_227_VAWVSHDSTVCLADADK (UniProt O15143),0.316,0.0213
ARF6_P62330_90_HYYTGTQGLIFVVDCADRDRIDEAR (UniProt P62330),-0.368,0.0425
BCAT1_P54687_338_EMFGSGTACVVCPVSDILYK (UniProt P54687),0.15,0.0428
ANXA11_P50995_384_FNAVLCSR (UniProt P50995),-0.0174,-0.0325
